# Source: PubChem
# TWEAK-Fn14 inh: TWEAK-Fn14 signaling inhibition. TWEAK-stimulated Fn14 reporter cells, luciferase luminescence, 8 h. inhibition, % at 10 µM. 360,000 compounds, 2% hits. AID 1159606; in the data active = inhibition above about 50%
# EWS-Fli inh: EWS/Fli transcriptional activity inhibition; A673 NR0B1-luciferase reporter, viability-normalised; 350,000 compounds, 0.67% hits; inhibition, % at 12.6 µM;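 active = mean inhibition of at least 50% after viability correction, with every replicate also passing that limit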;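 note: firefly luciferase signal divided by Alamar Blue viability fluorescence both relative to DMSO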
# TROY NFkB inh: blocks TROY-dependent signaling in reporter cells. Q293 LMP1-TROYcd NF-kB luciferase reporter, 4 h. inhibition, % at 10 µM. 360,000 compounds, 0.98% hits;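 active = compounds whose plate-normalised and pattern-corrected inhibition of the luciferase reporter signal at the single screening dose is 50% or more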
# LGR2 inh: blocks bursicon-induced cAMP signaling via Drosophila LGR2; HEK293 LGR2, CRE-luciferase, bursicon-stimulated, 4 h; inhibition, % at 9.99 µM; 380,000 compounds, 0.35% hits; AID 720647;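 active = drop in luminescence signal, shown as inhibition above about 50% in the replicate tests, limit read from the data, passing the limit was not always enough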;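 note: agonist challenge used bursicon conditioned medium at about half maximal strength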
# LMP1 NFkB inh: inhibitors of Epstein-Barr LMP1-induced NF-kappaB reporter; LMP1-induced NF-kappaB luciferase reporter cells, luminescence; 350,000 compounds, 0.69% hits; inhibition, % at 12.5 µM; in the data active = inhibition above about 41%;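 note: 0% = neutral control wells and 100% = reference inhibitor control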
# DNA binder FP: DNA binding small molecules; shares compounds with EWS-Fli inh; salmon sperm DNA acridine orange fluorescence polarization; AC35, µM (highest dose often 68 µM), without a hit: at the highest dose activity change, negative = DNA binding; 640 compounds, 2% hits; AID 720586;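 active = fitted curve reaches a 35% signal fall AC35 below twice the sample's top valid tested dose, actives reach about 48 µM in these data; inactive = the rest, including activity in the rising direction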;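 note: lower polarization ratio signals compound binding to DNA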
# Starred values were filed as active, the others as inactive; x = no result given; ! = not active in a repeat. Rows were chosen to be rich in hits. Some 2.5% of all compounds tested hit in one or more screens of this group.
SMILES,TWEAK-Fn14 inh,EWS-Fli inh,TROY NFkB inh,LGR2 inh,LMP1 NFkB inh,DNA binder FP
N#CC1=C(N)Oc2cc(N)ccc2C1c1cccc(F)c1 (configuration not stated),41,53*,3,-22,10,-9%
CC(C)C(=O)Nc1cccc(NC(=O)c2ccc(Cl)cc2Cl)c1,0,-38,56*,9,-4,x
NC(=O)N/N=C/c1ccc(N2CCOCC2)s1,-4,3,18,-2,48*,x
COc1ccccc1NC(=O)N1[C@@H]2CNC[C@H]1[C@@H]2c1ccc(-c2ccc(C#N)cc2)cc1,x,54*,x,19,x,-16%
COC(=O)C[C@@H]1CC[C@@H]2[C@@H](COc3ccc(NC(=O)Nc4cccc(F)c4)cc3C(=O)N2C)O1,x,69*,x,-10,x,-10%
C[C@@H]1CCCCO[C@H](CN(C)Cc2ccc(C(=O)Nc3ccccc3N)cc2)[C@@H](C)CN([C@H](C)CO)C(=O)c2cc(NS(=O)(=O)c3ccc(F)cc3)ccc2O1,x,61*,x,-8,x,-10%
Cc1ccc(S(=O)(=O)N(C)C[C@@H]2Oc3ccc(NS(=O)(=O)c4ccccc4)cc3C(=O)N([C@H](C)CO)C[C@@H]2C)cc1,x,5,x,10,x,x
O=C1/C(=C\c2ccc(Cl)c(Cl)c2)CN(C(=O)CCN2CCOCC2)C/C1=C/c1ccc(Cl)c(Cl)c1,107*,56*,78*,91*,2,x
O=C(C[C@@H]1CC[C@@H]2[C@H](COC[C@H](O)CN2C(=O)c2ccc(F)cc2)O1)NCc1cccc(F)c1,x,2,x,-12,x,x
O=[N+]([O-])c1cc(Cl)c(O)c2ncccc12,-5,17,0,-3,15,x
CC(C)(C)OC(=O)N1CCC(NC(=O)c2nc[nH]c2C(=O)NCc2ccccc2)CC1,-2,3,-25,17,-1,x
COc1ccc2c3c(n(C)c2c1)[C@@H](CO)N(C(=O)CN1CCOCC1)CC31CN(Cc2ccncc2)C1,x,-17,x,-6,x,x
Cc1ccc(NC(=O)c2ccc(OCC3CCCO3)cc2)nc1 (configuration not stated),24,-5,-25,-27,-7,x
O=C(C[C@H]1CC[C@H](NC(=O)Nc2cc(F)ccc2F)[C@H](CO)O1)Nc1ccccc1,x,-1,x,0,x,x
CC(=O)c1ccc(N=C2C(=O)Nc3ccccc32)cc1,12,54*,-13,-3,17,-9%
COc1ccc(-c2cc(CNc3nc(NC(C)C)nc4cc(-c5ccccc5)sc34)on2)cc1,-41,54*,-44,-63,x,-1%
N#C[C@@H]1[C@H](c2ccc(C#Cc3ccccc3F)cc2)[C@@H](CO)N1C(=O)c1cccnc1,x,74*,x,41,x,7%
Cc1ccc2c(c1)[C@H]1[C@H](CO2)[C@H](c2ccccc2)[C@]2(C)C(=O)Nc3cc(Cl)ccc3C(=O)N12,25,x,23,x,13,x
COc1ccc(-c2cnc(C(O)c3ccccc3)[nH]2)cc1 (configuration not stated),25,-100,51*,-67,x,x
Cc1ccccc1-c1cn(-c2ccccc2)c(=S)[nH]1,-23,3,-8,13,-6,x
COCC(=O)N1CC2(C1)[C@H](c1ccccc1)[C@H](CO)N2Cc1ccccc1OC,x,-1,x,4,x,x
CCC(=O)N(C)C[C@H]1Oc2cc(C3=CCCC3)ccc2S(=O)(=O)N([C@@H](C)CO)C[C@@H]1C,x,14,x,13,x,x
Nc1ccc(Oc2ccccc2-c2ccccc2)cc1,82*,63*,68*,x,29,-4%
C[C@@H]1CN([C@H](C)CO)C(=O)c2c(c3ccccc3n2C)-c2ccccc2CO[C@@H]1CN(C)C(=O)c1ccccc1,x,2,x,1,x,x
C[C@H](CO)N1C[C@H](C)[C@H](CN(C)Cc2ccc(C(=O)Nc3ccccc3N)cc2)Oc2ccc(N(C)C)cc2CC1=O,x,67*,x,-9,x,1%
O=C(N[C@@H]1C[C@@H]2O[C@H](CO)CC[C@@H]2O[C@@H]1CCc1ccc(C#Cc2ccccc2)cc1)c1ccccn1,x,2,x,x,x,x
O=[N+]([O-])c1cccc(NC(=S)Nc2nc(-c3ccccc3Cl)cs2)c1,56*,7,40,22,24,x
C[C@@H]1CCCCO[C@@H](CN(C)C)[C@@H](C)CN([C@@H](C)CO)C(=O)c2cc(NS(=O)(=O)c3cccs3)ccc2O1,x,-5,x,-14,x,x
